Results published in PubChem BioAssay (NCI).
Several values for one entry are separate records, joined by “and”; a condition that tells them apart may be missing. Identical values can stand only once. The panel holds about 79,000 compounds, 15% with a hit somewhere; the sample as a whole holds those more often. Unmarked numbers belong to inactive results. Activity calls are given as the source filed them. No stated cut-off is given here; in the data, active means growth inhibition above about 70%; inactive means the rest.

Columns and labels:
[1] = NCI Yeast Anticancer Drug Screen. Data for the rad52 strain (AID 147);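 further: 0% = growth of vehicle-treated control cultures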; conditions: S. cerevisiae rad52 mutant growth inhibition, hits give high values
In short: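 Yeast strain carrying a DNA damage repair alteration was exposed to test compounds. Growth inhibition was measured relative to vehicle-treated controls.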

[2] = NCI Yeast Anticancer Drug Screen. Data for the wt1 strain (AID 149);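 further: 0% = growth of vehicle-treated wt1 cultures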; conditions: S. cerevisiae wt1 strain (SPY 50644) growth inhibition, hits give high values
In short: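 Measured: growth of wt1 yeast under compound versus vehicle treatment, reported as inhibition.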

[3] = NCI Yeast Anticancer Drug Screen. Data for the mgt1 strain (AID 153); conditions: S. cerevisiae mgt1 mutant growth inhibition, hits give high values
In short: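 Yeast mgt1 strain (DNA repair/cell-cycle alteration panel) exposed to compounds; growth inhibition measured relative to vehicle-treated controls.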

[4] = NCI Yeast Anticancer Drug Screen. Data for the rad50 strain (AID 155);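 further: 0% = growth of vehicle-only cultures of the same strain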; conditions: S. cerevisiae rad50 strain growth inhibition, hits give high values
In short: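 Growth of the mutant yeast was measured after compound exposure and referenced to vehicle-treated cultures.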

[5] = NCI Yeast Anticancer Drug Screen. Data for the mec2-1 strain (AID 157); conditions: S. cerevisiae mec2-1 strain, hits give high values
In short: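 mec2-1 yeast strain, carrying an alteration in DNA damage repair or cell cycle control, was exposed to compounds; growth inhibition was measured relative to vehicle-treated controls.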

[6] = NCI Yeast Anticancer Drug Screen. Data for the rad14 strain (AID 159);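 further: 0% = growth of vehicle-treated control cultures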; conditions: S. cerevisiae rad14 strain growth inhibition, hits give high values
In short: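 Here, inhibition of yeast growth was measured after compound exposure, using a strain with a genetic defect in DNA damage repair and vehicle-treated cultures as the reference.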

[7] = NCI Yeast Anticancer Drug Screen. Data for the sgs1 mgt1 strain (AID 161);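 further: 0% = growth of cultures given vehicle only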; conditions: S. cerevisiae sgs1 mgt1 strain, hits give high values
In short: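 Percent growth inhibition was derived by comparing compound-exposed mutant yeast with vehicle-exposed cultures. The strain carries alterations in DNA damage repair.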

[8] = NCI Yeast Anticancer Drug Screen. Data for the CLN2oe strain (AID 163);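 further: 0% = growth of vehicle-only control cultures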; conditions: S. cerevisiae CLN2oe strain, hits give high values
In short: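 Yeast cells carrying a defined cell-cycle control alteration were exposed to test compounds. Growth inhibition was scored against vehicle-treated control cultures.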

[9] = NCI Yeast Anticancer Drug Screen. Data for the cln2 rad14 strain (AID 165);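 further: 0% = growth equal to vehicle treated cultures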; conditions: S. cerevisiae cln2 rad14 strain, hits give high values
In short: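 Yeast carrying cln2 and rad14 alterations (cell cycle control and DNA damage repair) were exposed to compounds. Growth inhibition was measured against vehicle-treated controls.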

[10] = NCI Yeast Anticancer Drug Screen. Data for the bub3 strain (AID 167); conditions: S. cerevisiae bub3 mutant strain, hits give high values
In short: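 Whole-cell yeast assay. The mutant strain was incubated with compounds, and growth inhibition was determined by comparison with vehicle-treated cells.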

[11] = NCI Yeast Anticancer Drug Screen. Data for the wt2 strain (AID 169);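 further: 0% = growth of vehicle-treated yeast cultures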; conditions: S. cerevisiae wt2 strain growth inhibition, hits give high values
In short: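 Yeast cells were exposed to test compounds, and growth inhibition was measured relative to vehicle-treated controls.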

[12] = NCI Yeast Anticancer Drug Screen. Data for the mlh1 strain (AID 171);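 further: 0% = growth of vehicle-treated control cultures of the same strain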; conditions: S. cerevisiae mlh1 strain growth inhibition, hits give high values
In short: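 Yeast carrying a defined genetic alteration in DNA damage repair or cell cycle control were exposed to test compounds. Growth inhibition was measured relative to vehicle-treated controls.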

[13] = NCI Yeast Anticancer Drug Screen. Data for the sgs1 strain (AID 173);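 further: 0% = growth of vehicle-only control cultures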; conditions: S. cerevisiae sgs1 mutant, hits give high values
In short: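 Yeast mutant strains carrying defined defects in DNA damage repair or cell cycle control were exposed to test compounds. Growth inhibition was scored against vehicle-treated controls.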

[14] = NCI Yeast Anticancer Drug Screen. Data for the mlh1 rad18 strain (AID 175); conditions: S. cerevisiae mlh1 rad18 strain growth inhibition, hits give high values
In short: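 Growth inhibition of the yeast strain was measured after compound exposure and expressed relative to vehicle-treated controls. The strain carries defined defects in DNA damage repair.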

[15] = NCI Yeast Anticancer Drug Screen. Data for the rad18 strain (AID 177); conditions: S. cerevisiae rad18 mutant growth inhibition, hits give high values
In short: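 Yeast carrying a defined DNA damage repair alteration were exposed to compounds. Growth inhibition was expressed relative to vehicle-treated controls.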

[16] = at 5.0 µM (retest, dose inferred, filed as 0.5)
[17] = at 50.0 µM (retest, dose inferred, filed as 5.0)

What does the source list for `CC(C)OC(=O)Nc1ccc2nc(-c3cscn3)[nH]c2c1`?
growth inhibition ([1]; at 1.2 µM): -3%; growth inhibition ([1]; at 3.7 µM): -5%; growth inhibition ([1]; at 11.0 µM): -3%; growth inhibition ([1]; at 33.0 µM): 1%; growth inhibition ([1]; at 100.0 µM): 87% (active); growth inhibition ([2]; at 1.2 µM): -1%; growth inhibition ([2]; at 3.7 µM): 3%; growth inhibition ([2]; at 11.0 µM): -1%; growth inhibition ([2]; at 33.0 µM): -2%; growth inhibition ([2]; at 100.0 µM): 50%; growth inhibition ([3]; at 1.2 µM): -5%; growth inhibition ([3]; at 3.7 µM): -7%; growth inhibition ([3]; at 11.0 µM): -15%; growth inhibition ([3]; at 33.0 µM): 4%; growth inhibition ([3]; at 100.0 µM): 98% (active); growth inhibition ([4]; at 1.2 µM): -1%; growth inhibition ([4]; at 3.7 µM): -1%; growth inhibition [4, 16]: -4%; growth inhibition ([4]; at 11.0 µM): -3%; growth inhibition ([4]; at 33.0 µM): 10%; growth inhibition [4, 17]: 51%; growth inhibition ([4]; at 50.0 µM): 17.8%; growth inhibition ([4]; at 100.0 µM): 90% (active); growth inhibition ([5]; at 1.2 µM): 2%; growth inhibition ([5]; at 3.7 µM): 5%; growth inhibition [5, 16]: -4%; growth inhibition ([5]; at 11.0 µM): 8%; growth inhibition ([5]; at 33.0 µM): 16%; growth inhibition [5, 17]: 23%; growth inhibition ([5]; at 50.0 µM): -3.75%; growth inhibition ([5]; at 100.0 µM): 81% (active); growth inhibition ([6]; at 1.2 µM): -4%; growth inhibition ([6]; at 3.7 µM): -6%; growth inhibition ([6]; at 11.0 µM): -4%; growth inhibition ([6]; at 33.0 µM): 16%; growth inhibition ([6]; at 100.0 µM): 99% (active); growth inhibition [7, 16]: 1%; growth inhibition [7, 17]: 39%; growth inhibition ([7]; at 50.0 µM): 76% (active); growth inhibition ([8]; at 1.2 µM): -8%; growth inhibition ([8]; at 3.7 µM): -20%; growth inhibition ([8]; at 11.0 µM): -18%; growth inhibition ([8]; at 33.0 µM): -13%; growth inhibition ([8]; at 100.0 µM): 56%; growth inhibition [9, 16]: 8%; growth inhibition [9, 17]: 19%; growth inhibition ([9]; at 50.0 µM): 12.8%; growth inhibition ([10]; at 1.2 µM): -3%; growth inhibition ([10]; at 3.7 µM): -2%; growth inhibition [10, 16]: -1%; growth inhibition ([10]; at 11.0 µM): 4%; growth inhibition ([10]; at 33.0 µM): 25%; growth inhibition [10, 17]: 81% (active); growth inhibition ([10]; at 50.0 µM): 7.85%; growth inhibition ([10]; at 100.0 µM): 97% (active); growth inhibition ([11]; at 1.2 µM): -1%; growth inhibition ([11]; at 3.7 µM): -2%; growth inhibition ([11]; at 11.0 µM): -4%; growth inhibition ([11]; at 33.0 µM): 2%; growth inhibition ([11]; at 100.0 µM): 97% (active); growth inhibition ([12]; at 1.2 µM): 1%; growth inhibition ([12]; at 3.7 µM): 1%; growth inhibition ([12]; at 11.0 µM): 3%; growth inhibition ([12]; at 33.0 µM): 16%; growth inhibition ([12]; at 100.0 µM): 96% (active); growth inhibition ([13]; at 1.2 µM): 2%; growth inhibition ([13]; at 3.7 µM): 3%; growth inhibition ([13]; at 11.0 µM): 8%; growth inhibition ([13]; at 33.0 µM): 18%; growth inhibition ([13]; at 100.0 µM): 97% (active); growth inhibition [14, 16]: 11%; growth inhibition [14, 17]: 87% (active); growth inhibition ([14]; at 50.0 µM): 93.1% (active); growth inhibition ([15]; at 1.2 µM): -2%; growth inhibition ([15]; at 3.7 µM): -4%; growth inhibition ([15]; at 11.0 µM): -3%; growth inhibition ([15]; at 33.0 µM): 4%; growth inhibition ([15]; at 100.0 µM): 97% (active)

Which results are given for `O=C(O)CNC(=S)Nc1ccccc1`?
growth inhibition ([1]; at 1.2 µM): -72%; growth inhibition ([1]; at 3.7 µM): -88%; growth inhibition ([1]; at 11.0 µM): -22%; growth inhibition ([1]; at 33.0 µM): 54%; growth inhibition ([1]; at 100.0 µM): 85% (active); growth inhibition ([2]; at 1.2 µM): -52%; growth inhibition ([2]; at 3.7 µM): -52%; growth inhibition ([2]; at 11.0 µM): -47%; growth inhibition ([2]; at 33.0 µM): 43%; growth inhibition ([2]; at 100.0 µM): 91% (active); growth inhibition ([3]; at 1.2 µM): -36%; growth inhibition ([3]; at 3.7 µM): -17%; growth inhibition ([3]; at 11.0 µM): 6%; growth inhibition ([3]; at 33.0 µM): 77% (active); growth inhibition ([3]; at 100.0 µM): 94% (active); growth inhibition ([4]; at 1.2 µM): -67%; growth inhibition ([4]; at 3.7 µM): -68%; growth inhibition [4, 16]: 51%; growth inhibition ([4]; at 11.0 µM): -48%; growth inhibition ([4]; at 33.0 µM): 53%; growth inhibition [4, 17]: 82% (active); growth inhibition ([4]; at 50.0 µM): 4.35% and 69.5%; growth inhibition ([4]; at 100.0 µM): 93% (active); growth inhibition ([5]; at 1.2 µM): -68%; growth inhibition ([5]; at 3.7 µM): -21%; growth inhibition [5, 16]: 50%; growth inhibition ([5]; at 11.0 µM): -8%; growth inhibition ([5]; at 33.0 µM): 54%; growth inhibition [5, 17]: 85% (active); growth inhibition ([5]; at 50.0 µM): 6.5% and 52.1%; growth inhibition ([5]; at 100.0 µM): 90% (active); growth inhibition ([6]; at 1.2 µM): -47%; growth inhibition ([6]; at 3.7 µM): -41%; growth inhibition ([6]; at 11.0 µM): -48%; growth inhibition ([6]; at 33.0 µM): 47%; growth inhibition ([6]; at 100.0 µM): 91% (active); growth inhibition [7, 16]: -9%; growth inhibition [7, 17]: 91% (active); growth inhibition ([7]; at 50.0 µM): 5.2% and 64.6%; growth inhibition [9, 16]: 63%; growth inhibition [9, 17]: 92% (active); growth inhibition ([9]; at 50.0 µM): 36.6% and 42%; growth inhibition ([11]; at 1.2 µM): -74%; growth inhibition ([11]; at 3.7 µM): -64%; growth inhibition ([11]; at 11.0 µM): -49%; growth inhibition ([11]; at 33.0 µM): 31%; growth inhibition ([11]; at 100.0 µM): 88% (active); growth inhibition ([12]; at 1.2 µM): -63%; growth inhibition ([12]; at 3.7 µM): -56%; growth inhibition ([12]; at 11.0 µM): -30%; growth inhibition ([12]; at 33.0 µM): 53%; growth inhibition ([12]; at 100.0 µM): 93% (active); growth inhibition ([13]; at 1.2 µM): -55%; growth inhibition ([13]; at 3.7 µM): -51%; growth inhibition ([13]; at 11.0 µM): -39%; growth inhibition ([13]; at 33.0 µM): 56%; growth inhibition ([13]; at 100.0 µM): 91% (active); growth inhibition [14, 16]: 33%; growth inhibition [14, 17]: 70% (active); growth inhibition ([14]; at 50.0 µM): 3.45% and 54.6%; growth inhibition ([15]; at 1.2 µM): -56%; growth inhibition ([15]; at 3.7 µM): -17%; growth inhibition ([15]; at 11.0 µM): -21%; growth inhibition ([15]; at 33.0 µM): 53%; growth inhibition ([15]; at 100.0 µM): 82% (active)
